HEK293 tox = cytotoxic compounds in HEK 293 cells | Potency, µM (titrated, usually from 115 µM), actives largely listed as inhibitors | 6.6% of 94,000 active | AID 1345083 | HEK 293 viability, ATP luminescence (CellTiter-Glo), 48-72 h; note: nearly all actives have a fitted effect of over 60% in size
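Read-out: CellTiter-Glo ATP luminescence. Cells: HEK 293, 250 cells/well. Exposure: 48 or 72 hr, 37 degree Celsius.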
hNpr1 antagonist = human Npr1 receptor antagonism | HEK293 hNpr1 GloSensor cGMP, ANP-stimulated luminescence | AID 1347048 | Potency, µM (series often up to 46.3 µM), actives largely listed as inhibitors | P16066 | 1.6% of 76,000 active; calls by dose curve; note: nearly all actives have a fitted effect of over 60% in size
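HEK293 cells stably expressing human Npr1 and cGMP GloSensor pGS-40F, loaded 2 h with 2% GloSensor reagent, given compound 30 min at room temperature. Luminescence read before and 20 min after 0.1 nM hNppA.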
3T3 cytotox = NIH 3T3 cell cytotoxicity. AID 1345082. Potency, µM (series often up to 96.7 µM), usual class: inhibitors. 4.3% of 94,000 active. NIH 3T3 viability, CellTiter-Glo ATP luminescence, 48-72 h; note: nearly all actives have a fitted effect of over 55% in size
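NIH 3T3 cells at 400 cells/well received 23 nL of compound by pintool and were incubated 48 or 72 h at 37 °C. Viability was read as ATP-coupled CellTiter-Glo luminescence.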
Luciferase inh = blocks purified firefly luciferase enzyme activity; P08659; purified P. pyralis luciferase, luminescence, biochemical; Potency, µM (doses to about 115 µM), most hits filed as inhibitors; 2.5% of 76,000 active; note: nearly all actives have a fitted effect of over 65% in size
Target sequence (P08659 whole entry, looked up): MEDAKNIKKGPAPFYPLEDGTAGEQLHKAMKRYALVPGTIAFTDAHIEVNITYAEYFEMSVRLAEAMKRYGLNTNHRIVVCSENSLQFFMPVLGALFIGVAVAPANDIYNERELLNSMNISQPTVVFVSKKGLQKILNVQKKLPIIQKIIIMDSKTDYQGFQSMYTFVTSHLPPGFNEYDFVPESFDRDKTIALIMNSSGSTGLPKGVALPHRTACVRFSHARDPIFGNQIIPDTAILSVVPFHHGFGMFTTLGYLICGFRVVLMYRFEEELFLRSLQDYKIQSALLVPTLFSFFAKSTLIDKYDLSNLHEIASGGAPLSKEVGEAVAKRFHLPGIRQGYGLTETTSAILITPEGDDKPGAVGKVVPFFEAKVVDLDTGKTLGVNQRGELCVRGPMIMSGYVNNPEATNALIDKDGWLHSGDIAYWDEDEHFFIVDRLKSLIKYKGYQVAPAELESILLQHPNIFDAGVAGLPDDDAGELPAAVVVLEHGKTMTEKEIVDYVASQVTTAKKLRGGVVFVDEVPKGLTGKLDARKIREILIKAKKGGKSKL
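Luminescence read by CCD imager after adding enzyme (10nM final) to wells holding compound, titrated in qHTS. Substrates 10uM each D-luciferin and ATP; buffer 50mM Tris acetate pH 7.5, 10mM Mg acetate, Tween-20, BSA.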
Of the large screens only hits and unclear results are named; the others gave an inactive call. In the library only some 11% were active in any assay of this set; here they are far more common. Unless noted, calls come from the whole dose curve; as a rule, active = well fitted curve in the direction sought with a large enough effect; inconclusive = small, poorly fitted or top-dose-only effect, or another doubt; inactive = no such curve, though single readings can be large; an effect the other way counts as inactive or inconclusive.

CC(=O)NC1(C)CCN(Cc2cccc(-c3ccc(N4CCOCC4)cc3)c2)C1 (stereo not given)	HEK293 tox inconclusive, hNpr1 antagonist 3.98µM, Luciferase inh 5.62µM
CCOC(=O)CNC(=O)c1cc(-c2ccc(Cl)cc2)cn1C	none
COc1ccc(CN2CC(Oc3ccc(F)c(C)c3)C2)cc1	HEK293 tox 89µM, 3T3 cytotox inconclusive
Cc1ccc(-c2nnc3ccc(NCc4cccs4)nn23)nc1	HEK293 tox 100µM, 3T3 cytotox inconclusive
COc1ccccc1CC(=O)N1CCCN(CCc2ccccc2)c2ccccc21	HEK293 tox 39.8µM, 3T3 cytotox inconclusive
COC(=O)[C@@H]1Cc2nc[nH]c2CN1C(C)C	HEK293 tox inconclusive, 3T3 cytotox 70.8µM
CC1(C(=O)NC2CCOCC2)CCCc2cnc(NCc3ccccc3)nc21 (stereo not given)	HEK293 tox inconclusive
Cc1cc(=O)n(CC(=O)Nc2ccc(F)cc2)c(-c2ccc(F)cc2)n1	HEK293 tox inconclusive
COCCn1c(=O)c(C(=O)NCc2ccc(F)cc2)nc2cccnc21	none (no result: hNpr1 antagonist, Luciferase inh)
COc1cccc(OCC(=O)c2ccc3c(c2)N(CCCC(=O)NCc2ccccc2)C(=O)CO3)c1	HEK293 tox inconclusive, 3T3 cytotox 39.8µM
CCN(Cc1ccccc1)C(=O)CC1CCCN(c2cnn(CC)c(=O)c2)C1 (stereo not given)	HEK293 tox inconclusive
O=C1NC2(CCN(Cc3cccnc3)CC2)COc2ccccc21	HEK293 tox inconclusive
CN1CCC2(C1)CN(Cc1ccccc1)c1ccc(C(=O)NC3CCC3)cc12 (stereo not given)	HEK293 tox inconclusive, 3T3 cytotox 79.4µM
Cc1cccc(NC(=O)CN2C(=O)NC3(CCC(C)CC3)C2=O)c1C (stereo not given)	HEK293 tox inconclusive, 3T3 cytotox inconclusive
CNC(=O)c1cc(C2CC2)nc2onc(C3CCCN3C(=O)c3cccc(OC)c3)c12 (stereo not given)	none (no result: hNpr1 antagonist, Luciferase inh)
CC1(COCC2CC2)COc2ccc(C(=O)NCc3ccccc3)cc2N1 (stereo not given)	HEK293 tox inconclusive, 3T3 cytotox inconclusive
CNC(=O)c1cccc(-c2cnc(Nc3cccc(C(F)(F)F)c3)c3c2CCO3)c1	HEK293 tox 63.1µM, hNpr1 antagonist inconclusive, 3T3 cytotox 39.8µM, Luciferase inh inconclusive
COc1ccc(CNC(=O)c2cc3c(n2C)CCN(Cc2ccccc2)C3)cc1OC	HEK293 tox 40µM, hNpr1 antagonist inconclusive
O=C1c2cnc(-c3cccc(O)c3)nc2OCCN1c1cccc(C(F)(F)F)c1	HEK293 tox inconclusive, 3T3 cytotox inconclusive
COCC(=O)N1CC(N2C(=O)c3c(c(C)nn3-c3ccccc3)C2C2CC2)C1 (stereo not given)	3T3 cytotox 112µM (no result: hNpr1 antagonist, Luciferase inh)
CN1CCC(N[C@H]2C[C@@H](Cc3cc(-c4ccccc4)on3)C2(C)C)CC1	HEK293 tox 8.9µM, 3T3 cytotox 8.9µM
CCCc1nnc(C[C@@H]2C[C@@H](C(C)C)[C@H](CNc3cccnc3)C=C2C)o1	HEK293 tox 89.1µM, 3T3 cytotox 25.1µM
CCn1nc(-c2ccc3c(c2)OCO3)nc1N(C)C	Luciferase inh inconclusive
O=C(Nc1ncc(-c2cccc(F)c2)c2c1OCC2)c1ccc(F)c(Cl)c1	HEK293 tox 35.5µM, 3T3 cytotox inconclusive
O=C(NC1CCCN(c2ccc3nnc(-c4ccccc4)n3n2)C1)c1ccccn1 (stereo not given)	HEK293 tox 28.2µM, 3T3 cytotox inconclusive (no result: hNpr1 antagonist, Luciferase inh)
COCCCn1c(=O)c(C(=O)N2CCN(C(=O)c3ccccc3OC)CC2)nc2cccnc21	none (no result: hNpr1 antagonist, Luciferase inh)
COc1ccc(OC)c(C2CCN(c3ncncn3)C2)c1 (stereo not given)	HEK293 tox inconclusive, 3T3 cytotox inconclusive
Cc1nn(-c2ccc(F)cc2)c(C)c1[C@@H]1C=C[C@@H](NC(=O)NC(C)C)C1	HEK293 tox inconclusive, hNpr1 antagonist inconclusive, 3T3 cytotox inconclusive, Luciferase inh 63µM
Cc1noc2c(-c3cccnc3)cc(-c3cccs3)nc12	HEK293 tox inconclusive, 3T3 cytotox inconclusive
COc1ccc(S(=O)(=O)Nc2ccc3n(c2=O)C[C@H]2C[C@@H]3CN(C(=O)Nc3cc(OC)cc(OC)c3)C2)cc1	3T3 cytotox 50µM
Cn1cccc1CN1CCC2(COc3ccccc3C(=O)N2)C1 (stereo not given)	HEK293 tox inconclusive, 3T3 cytotox inconclusive
Cc1ccc(-c2ccccc2CN2CCN(C(=O)c3ccccc3Cl)CC2)cc1Cl	HEK293 tox 40µM, 3T3 cytotox 40µM (no result: hNpr1 antagonist, Luciferase inh)

Compound activity (PubChem BioAssay)
